# Screens from PubChem BioAssay.
# The sample as a whole holds a higher share of hits than the screen did.
# PRC2 inh – EZH2/PRC2 methyltransferase inhibitors, primary screen, biochemical, DELFIA time-resolved fluorescence, single point. AID 651548, 2012. PRC2 H3K27 methylation, DELFIA TRF, 1 h. inhibition, % at 12.5 µM. hit rate 0.35% among 57,000. Histone-lysine N-methyltransferase EZH2 (Homo sapiens), Q15910;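 active means mean inhibition of replicates at least 50% and every single replicate also reaching 50%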;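 further: dimethyl H3K27 on biotinylated H3 21-44 peptide detected by antibody; plate controls were median neutral control wells for no effect and median positive control wells for full effect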
# Target sequence (Q15910 whole entry, looked up): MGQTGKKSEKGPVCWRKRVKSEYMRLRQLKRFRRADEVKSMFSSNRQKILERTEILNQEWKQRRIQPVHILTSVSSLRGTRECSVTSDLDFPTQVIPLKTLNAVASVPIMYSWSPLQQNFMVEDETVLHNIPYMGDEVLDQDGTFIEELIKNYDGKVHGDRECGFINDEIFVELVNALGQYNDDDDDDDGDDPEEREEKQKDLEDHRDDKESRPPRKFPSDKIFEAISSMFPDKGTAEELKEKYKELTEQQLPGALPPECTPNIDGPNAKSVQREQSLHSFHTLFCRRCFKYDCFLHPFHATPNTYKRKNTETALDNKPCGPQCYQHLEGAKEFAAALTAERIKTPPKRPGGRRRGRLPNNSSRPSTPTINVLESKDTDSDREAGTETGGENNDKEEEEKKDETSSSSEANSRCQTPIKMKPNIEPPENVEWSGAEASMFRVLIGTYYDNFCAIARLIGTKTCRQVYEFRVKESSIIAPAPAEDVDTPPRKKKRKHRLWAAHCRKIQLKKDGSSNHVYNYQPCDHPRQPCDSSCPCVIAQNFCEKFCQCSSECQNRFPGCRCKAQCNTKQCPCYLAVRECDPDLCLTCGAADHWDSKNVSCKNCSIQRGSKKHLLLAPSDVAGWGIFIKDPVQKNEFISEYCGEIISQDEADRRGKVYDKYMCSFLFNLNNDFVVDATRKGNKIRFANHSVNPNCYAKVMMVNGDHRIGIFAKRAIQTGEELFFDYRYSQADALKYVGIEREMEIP
# * = called active by the depositor.
SMILES,PRC2 inh
C=CC1CN2CCC1CC2C(OC(=O)c1ccco1)c1ccnc2ccccc12 (centres undefined),-7
Fc1ccc(Sc2c(F)c(F)nc(N3CCNCC3)c2F)cc1,-10
CCCCC/C=C\C/C=C\C/C=C\C/C=C\CCCC(=O)NCCO,16
CCC(=O)Nc1ccc(Cl)c(Cl)c1,2
[N-]=[N+]=Nc1cccc(C(=O)O)c1,-6
CCCCC/C=C\C/C=C\C/C=C\C/C=C\CCCC(=O)NCC(=O)O,3
O=c1ccc2cc(OC3O[C@H](CO)[C@@H](O)[C@H](O)[C@H]3O)c(O)cc2o1 (some centres undefined),18
COc1cc2cc(c1Cl)N(C)C(=O)CC(OC(=O)C(C)C)C1(C)OC1C(C)C1CC(O)(NC(=O)O1)C(OC)/C=C/C=C(/C)C2 (centres undefined),6
N#CC(O[C@@H]1O[C@H](CO)[C@@H](O)[C@H](O)[C@H]1O)c1ccccc1 (some centres undefined),97*
CCCCC/C=C\C/C=C\C/C=C\C/C=C\CCCC(=O)NCc1ccc(O)c(OC)c1,43
CC(CCc1ccc(O)cc1)O[C@@H]1O[C@H](CO[C@H]2OC[C@](O)(CO)[C@H]2O)[C@@H](O)[C@H](O)[C@H]1O (some centres undefined),94*
O=C(Cn1cc(C(=O)c2ccccc2)c2ccccc21)NCC1CCCO1 (centres undefined),-6
COc1cc2c(cc1OC)-c1c(OC)c(OC)c(N)c3c1[C@H](C2)N(C)CC3,-17
CCCCC/C=C/C/C=C/C/C=C/C/C=C/CCCC(=O)NCCCC(=O)O,81*
O=C(CCl)c1cc(Br)c(Br)s1,7
